Experimental data as given in PubChem BioAssay (Tox21).
Several values for one entry are separate records, joined by “and”; a condition that tells them apart may be missing. Identical values can stand only once. Records with an inconclusive call do not appear. Entries that show only a call come without a potency. Values without a mark were called inactive. Activity calls are given as the source filed them. Calls come from the whole dose curve; as a rule, active = well fitted cell-killing curve with a large enough effect in the repeat runs; inconclusive = weak or mixed curves, or effect the other way; inactive = flat fitted curve, though single readings scatter.

Assay: qHTS assay to identify small molecule agonists of the androgen receptor (AR) signaling pathway in the presence of an antagonist - cell viability counter screen (AID 1259379); note: nearly all actives have a fitted effect of over 25% in size
Details: MDA-kb2 viability, CellTiter-Fluor, 16 h; series mostly up to 92.4 µM; activity change, negative = cytotoxicity: at the top concentration
Text: National Center for Advancing Translational Sciences [NCATS]
NIH Chemical Genomics Center [NCGC]
U.S. Environmental Protection Agency [EPA]
National Institutes of Environmental Health Sciences [NIEHS]
National Toxicology Program [NTP]
U.S. Food and Drug Administration [FDA]
Androgen receptor (AR) is an important member of nuclear receptor family. Its signaling plays a critical role in AR-dependent prostate cancer and other androgen related diseases. Considerable attention has been given in the past decades to develop methods to study and screen for the environmental chemicals that have the potential to interfere with metabolic homeostasis, reproduction, developmental and behavioral functions. Therefore AR binding assay for screening against androgen agonists and antagonists can be used to identify potential endocrine disruptors.
MDA-kb2 cells (from ATCC, deposited by Wilson et al.) are human breast carcinoma cells that were stably transfected with a luciferase reporter gene under control of the MMTV promoter that contains response elements for both androgen receptor (AR) and glucocorticoid receptor (GR). This particular screening for measuring luciferase reporter gene activity using MDA-kb2 cells against Tox21 10K library compounds is a confirmation study on agonist mode screening in the presence of AR-antagonist compound (Nilutamide) at 3.0uM final concentration. The cytotoxicity of the compounds was tested in parallel by measuring the cell viability using CellTiter-Fluor assay system (Promega, Madison, WI) in the same wells.
Tox21 Assay Protocol Summary:
MDA-kb2 cells (cells cultured without CO2) were dispensed at 3,000 cells/well in 4uL of culture medium into white wall/solid-bottom 1536-well plates (Corning Life Sciences, Corning, NY) using a Multidrop Combi (Thermo Fisher Scientific Inc., Waltham, MA) dispenser. The assay plates were incubated at 37C and 0% CO2 for 5hr. One uL of 3.0uM (final concentration) Nilutamide or assay buffer was added using two separate tips of Flying Reagent Dispenser (FRD, Aurora Discovery, San Diego, CA). Then 23nL of compounds dissolved in DMSO at 15 concentrations and positive controls were transferred to the assay plates using a Pintool station (Wako, San Diego, CA). The assay plates were incubated at 37C and 0% CO2 for 16 hr. After 15hr incubation at 37C, 1uL/well CellTiter-Fluor reagent (Promega Corporation) was added to each well of the assay plates using FRD. After 1hr incubation at 37C and 0% CO2, the fluorescence signal was measured using a ViewLux plate reader (PerkinElmer, Shelton, CT).
Potency is the fitted concentration of half-maximal effect.

| Compound | Potency | activity change, negative = cytotoxicity |
| --- | --- | --- |
| C=CC(=O)OCCC(=O)O | inactive | – |
| CC(=O)CC(C)(C)O | inactive | – |
| COc1ccc(CCC(C)=O)cc1 | inactive | – |
| c1ccc(Oc2ccccc2)cc1 | inactive | – |
| OC1C(O)C(O)C(O)C(O)C1O (stereo not given) | inactive | – |
| CCOC(=O)n1ccn(C)c1=S | inactive | – |
| CC(C)OC(=O)COc1ccc(Cl)cc1Cl | inactive | – |
| O=S(=O)(O)c1ccccc1 | inactive | – |
| O=C(O)c1ccc(S(=O)(=O)N(Cl)Cl)cc1 | – | -0.571% [at 42.5 µM] |
| O=C(O)Cn1c(=O)n(Cc2ccc(Br)cc2F)c(=O)c2ccc(Cl)cc21 | inactive | – |
| CN(C)c1ccc(O)c2c1C[C@H]1C[C@H]3[C@H](N(C)C)C(=O)C(C(N)=O)=C(O)[C@@]3(O)C(=O)C1=C2O | – | -10% [at 42.5 µM] |
| CN1C(=O)CC[C@H]1c1cccnc1 | inactive | – |
| CCCCCCCCCCCCCCCC(=O)OC(C)C | inactive | – |
| c1ccc2c(c1)Cc1ccccc1-2 | inactive | – |
| O=C1CCCC1 | inactive | – |
| NCCNCCN | inactive | – |
| CC1(C)OC[C@@H]2O[C@@]3(C(=O)O)OC(C)(C)O[C@H]3[C@@H]2O1 | inactive | – |
| CCCCCCO | inactive | – |
| CNC(=O)Oc1ccc2c(c1)[C@]1(C)CCN(C)[C@@H]1N2C | inactive | – |
| CCCCCCCCCCN | inactive | – |

| Compound | Potency | activity change, negative = cytotoxicity |
| --- | --- | --- |
| CSc1ccc(Cl)cc1 | inactive | – |
| O=S(=O)(O)c1ccc(N=Nc2c(O)ccc3cc(S(=O)(=O)O)ccc23)cc1 | 54.7 µM (active) and 30.6 µM (active) | – |
| CCCCCCC=O | inactive | – |
| Cc1ccc([N+](=O)[O-])cc1S(=O)(=O)O | inactive | – |
| CCO[Si](CCC#N)(OCC)OCC | inactive | – |
| C=CC[N+](C)(C)CC=C | inactive | – |
| CC(=O)OCc1ccco1 | inactive | – |
| OCc1ccccc1 | inactive | – |
| CC(=O)OCc1ccccc1 | inactive | – |
| CC1(C)S[C@@H]2[C@H](NC(=O)COc3ccccc3)C(=O)N2[C@H]1C(=O)O | inactive | – |
| Cc1ccc(C(C)C)c(O)c1 | inactive | – |
| C=CC(C)CCCC(C)(C)O (stereo not given) | inactive | – |
| CC(C)CCCCCCCOC(=O)CCCCC(=O)OCCCCCCCC(C)C | inactive | – |
| CC(=O)Oc1ccc(C)cc1 | inactive | – |
| CC(=O)c1ccc(O)cc1 | inactive | – |
| CCOCCOCCOCCO | inactive | – |
| NCCCCCCN | inactive | – |
| Cc1ccc2ncccc2c1 | inactive | – |
| O=C(O)CCCCCCCCC(=O)O | inactive | – |
| NCCN1CCNCC1 | inactive | – |
